TGFb inhibitor – blocks TGF-b signaling; HepG2 CAGA-GFP TGF-b/SMAD3 reporter, GFP fluorescence, 18 h; TGF-beta stimulated, 500 pg/mL final; Potency, µM (highest dose often 46.1 µM), for inactives: at the top dose activity, negative = inhibition, actives largely listed as inhibitors; 1.2% of 410,000 active; further: on the % scale 0 is the no-effect control and ±100 the full control effect; nearly all actives have a fitted effect of over 65% in size
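First, reporter cells (HEPG2 CAGA-GFP) rested 2 h at 37 degrees C. Next, compounds were pinned in and TGF-beta added to 500 pg/mL final. After 18 h, GFP was imaged per cell and summed per well.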
HepG2 tox – HepG2 cytotoxicity, counter-screen for TGF-b inhibitors; HepG2 CAGA-GFP viability, ATP luminescence, 18 h; Potency, µM (highest dose often 46.1 µM), for the others: at the top dose activity change, negative = cytotoxicity, usual class: cytotoxic; 0.76% of 410,000 active
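CellTiter-Glo luminescence gave cytotoxicity after 18 hours at 37 degrees C. The cells were HepG2 CAGA-GFP in 1% FBS DMEM, stimulated with 500 pg/mL TGF-beta after compound addition. %Activity was normalised to no-cell wells (complete cell-killing) and DMSO (no toxicity), and curves were fitted and classified.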
ATXN2 expr inh – reduces ATXN2 reporter expression in HEK-293 cells; HEK-293 ATXN2-luciferase reporter, luminescence, 24 h; 0.72% of 360,000 active; Potency, µM (highest dose often 57 µM), for inactives: at the highest dose activity change, negative = inhibition, usual class: inhibitors; further: on the % scale 0 is the no-effect control and ±100 the full control effect; nearly all actives have a fitted effect of over 55% in size
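ATXN2-luciferase reporter cells (luciferase flanked by upstream and downstream ATXN2 gene portions) were treated 24 h at 37 °C with compounds at up to 57 uM. SteadyGlo luminescence gave expression; GF-AFC fluorescence gave viability.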
HT1080 IDH1KD tx – kills HT-1080 cells with IDH1 knockdown. HT-1080 IDH1 knockdown viability, ATP luminescence, 48 h. Potency, µM (series often up to 46.1 µM), for the others: at the top dose activity, negative = toxicity, most hits filed as cytotoxic. 2% of 360,000 active;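 further: 0% = DMSO wells and -100% = cell-free medium wells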
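Viability of IDH1-knockdown HT-1080 fibrosarcoma cells was assessed by CellTiter-Glo after 48 h at 37 °C with titrated compound; concentration-effect curves were classified by fit quality and response size.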
HT1080-NT tox – kills 2HG-producing HT-1080-NT fibrosarcoma cells | 1.6% of 360,000 active | HT-1080-NT fibrosarcoma viability, CellTiter-Glo ATP luminescence, 48 h | Potency, µM (top dose mostly 46.1 µM), for inactives: at the highest dose activity, negative = less viability, most hits filed as cytotoxic | AID 686970;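 further: NT is the 2HG producing partner of a matched IDH1 knockdown line; 0% = DMSO-treated cells and -100% = media-only wells without cells; nearly all actives have a fitted effect of over 55% in size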
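750 cells/well, RPMI + 5% FBS; 2 h settle, compound pin-transfer, 48 h at 37 degrees C. CellTiter-Glo 10 min RT, luminescence. Normalized to DMSO and media-only wells.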
ATXN viability – cell viability loss in ATXN counter-screen; S2 cells (HEK-293 line with an ATXN2-luciferase reporter) viability, CellTiter-Fluor protease fluorescence, 24 h; Potency, µM (doses to about 56.7 µM), hits mostly cytotoxic; 0.49% of 400,000 active; further: nearly all actives have a fitted effect of over 40% in size
* marks the source's active call; other numbers are inactive results; i = inactive; ? = inconclusive; . = no result given; ! = a repeat was not active; [ ] = dose if it differs, or a comment. Compounds with a hit are over-represented: about 3.8% of the library has one in this group of screens. The call rests on the fitted dose curve; in most records, active means well fitted curve in the direction sought with a large enough effect; inconclusive means small, poorly fitted or top-dose-only effect, or another doubt; inactive means no such curve, though single readings can be large; an effect the other way counts as inactive or inconclusive. Potency means the concentration at half of the fitted maximal effect.

SMILES | TGFb inhibitor | HepG2 tox | ATXN2 expr inh | HT1080 IDH1KD tx | HT1080-NT tox | ATXN viability
COc1ccc(Br)cc1CNC(=O)CN1C(=O)c2cccnc2Oc2ccc(C)cc21 | ? | -11% | . | . | . | .
OC(COCC(F)(F)C(F)(F)C(F)(F)C(F)F)Cn1c2ccc(Cl)cc2c2cc(Cl)ccc21 (stereo not drawn) | 10µM* | -117% | ? | ? | ? | ?
COc1cc(C(C)=O)ccc1OCC(=O)Nc1ccc(C)c(S(=O)(=O)N2CCCCCC2)c1 | ? | -31% | 28µM* | -22% | -22% | ?
O=C(Nc1ccc(OC(F)(F)F)cc1)Nc1cccc([N+](=O)[O-])c1 | ? | 7.9µM* | ? | ? | ? | 16µM*
Clc1ccccc1Nc1nnc(-c2ccncc2)s1 | -7% | -96% | ? | 7.3µM* | 7.3µM* | i
Cc1ccc(NNC(=O)C(=O)N2CCCCC2)cc1 | 9% | 2% | -20% | 4.1µM* | ? | ?
CC1=CC(C)(C)N(C(=O)CN2C(=O)c3ccccc3C2=O)c2ccccc21 | -19% | -7% | 3% | 1% | 10% | i
Cc1ccc(NC(=O)C2(C)Cc3ccccc3C(=O)O2)c(C)c1 (stereo not drawn) | 39% | 8% | 0% | . | . | i
COc1cc(N)c(NC(=O)/C=C/c2nc3cc(OC)c(OC)cc3[nH]2)cc1OC | 12% | -2% | . | . | . | .
c1ccc(CN2CCN(CCOCCOc3cccc4ccccc34)CC2)cc1 | -5% | -17% | -2% | ? | 16µM* | i
CS(=O)(=O)N1CCCc2cc(C(=O)Nc3cccc(C(F)(F)F)c3)ccc21 | -18% | -37% | . | . | . | .
CN(C)c1ccc(-c2ccnc3c2CC(C)(C(=O)NCc2ccco2)O3)cc1 (stereo not drawn) | -23% | -17% | 0% | ? | ? | ?
O=C(Nc1nccs1)c1ccc(S(=O)(=O)NCc2cccs2)cc1 | ? | 10µM* | 17% | -13% | ? | i
C#Cc1cccc(Nc2ncnc3cc(OC)c(OCCCCCCC(=O)NO)cc23)c1 | . | . | -39% | . | . | .
COCc1cc(O)c(O)c(O)c1-c1c(COC)cc(O)c(O)c1O | -14% | -37% | . | . | . | .
CCCN1CCCc2cc(CN(CCCN3CCOCC3)C(=O)Nc3ccc(OCC)cc3)ccc21 | -26% | -6% | -1% | -10% | 0% | ?
COc1cc(NC(C)CCCN)c2ncccc2c1 (stereo not drawn) | ? | -55% | ? | ? | 16µM* | 13µM*!
O=C(CSc1n[nH]c(-c2ccccc2O)n1)N1CCCc2ccccc21 | -18% | -37% | -17% | 16µM* | ? | i
Clc1ccc2ncc(-c3nnnn3-c3ccccc3)c(-c3ccccc3)c2c1 | ? | -15% | -29% | ? | 21µM* | i
CS(=O)(=O)c1ccc(Sc2nc3ccccc3[nH]2)c([N+](=O)[O-])c1 | ? | -3% | 25% | -4% | -1% | i
CCCC12CN3CC(C)(CN(C1)C3c1ccc(CC)cc1)C2=O (stereo not drawn) | 2% | 9% | -1% | . | . | i
CCOc1ccc2c(c1)C(C)=CC(C)(C)N2S(=O)(=O)c1ccc(NC(C)=O)cc1 | ? | -5% | . | 1.8µM* | 3.7µM* | i
C/C(CC(=O)Nc1cc(Cl)ccc1Cl)=N\NC(N)=S | -21% | 1% | 3% | -4% | -8% | i
O=C(CNS(=O)(=O)c1ccc([N+](=O)[O-])cc1)N/N=C\c1ccc(O)cc1 | -5% | -38% | . | -4% | -2% | i
COc1cc(=O)n2c(c1C(=O)NC(C)c1ccco1)CCN(C(=O)c1ccc3c(c1)OCCO3)CC2 (stereo not drawn) | . | . | . | . | . | i
SMILES | TGFb inhibitor | HepG2 tox | ATXN2 expr inh | HT1080 IDH1KD tx | HT1080-NT tox | ATXN viability
CC1=C(C(=O)OCC2CCCCC2)C(c2ccc(Cl)cc2)CC(=O)N1 (stereo not drawn) | ? | 13µM* | -30% | . | . | i
CCCCNC(=O)C1(C)CCN1C(=O)c1ccccc1Br (stereo not drawn) | 26% | -1% | 8% | 4% | 17% | i
CC(C)CC(NC(=O)c1ccc(Cl)cc1)C(=O)OCC(=O)c1ccc2c(c1)NC(=O)CO2 (stereo not drawn) | 11µM* | 3.2µM* | 25µM* | 8.2µM* | 10µM* | 22µM*
Cc1cc(C(=O)N/N=C/c2ccc3c(c2)OCO3)c2ccccc2n1 | -12% | -2% | -16% | 4.1µM* | ? | ?
CCC[C@H](NC(=O)C(C#N)=Cc1cccc(Br)n1)c1ccccc1 | . | . | 11µM* | . | . | .
CCNc1nc(NCc2ccco2)c2ccccc2n1 | ? | -8% | . | . | . | .
CC(=O)Nc1c(Cl)cnn(-c2ccccc2)c1=O | 23% | -4% | . | 2% | 12% | i
Clc1ccccc1N1CCN(Cc2c[nH]c3ccccc23)CC1 | 16µM* | -49% | -23% | 18µM* | ? | i
O=C(Cc1ccccc1)N(Cc1cccnc1)c1nc2c(F)cccc2s1 | 1.6µM* | -35% | . | . | . | .
O=S(=O)(c1ccc2ncsc2c1)N1CCN(c2nc(-c3cccs3)nc3ccccc23)CC1 | . | . | . | 18% | 16% | .
OC(c1ccc(F)cc1)c1ncc(-c2ccc(Oc3ccccc3)cc2)[nH]1 (stereo not drawn) | ? | 16µM* | -15% | ? | ? | ?
Cc1ccc(NC2=C(N3CCCCC3)C(=O)c3ccccc3C2=O)cc1 | ? | -45% | ? | ? | ? | ?
CN1\C(=C/C=C/C=C/C=[N+](C)C)C(C)(C)c2ccccc21 | ? | -34% | . | ? | ? | 18µM*
COc1ccc(NC(=O)N(C)[C@H]2C[C@H]3c4[nH]c5ccc(-c6ccc(OC)cc6)cc5c4CCN3C[C@H]2[C@H](C)O)cc1 | ? | -103% | 22µM* | 16µM* | 23µM* | .
CCOC(=O)C1=C(C)NC2=C(C(=O)CC(c3cccs3)C2)C1c1cccs1 (stereo not drawn) | ? | -12% | -20% | 15µM* | ? | ?
CCOc1ccccc1N(C)C(=O)Cn1cnc2onc(-c3ccc(F)cc3)c2c1=O | 11% | -49% | -5% | . | . | i
O=C(O)c1ccccc1-c1ccccc1C(=O)NNc1ccccc1 | -18% | -13% | 0% | ? | -30% | i
COc1ccc(-c2nc3scc(CCNS(=O)(=O)c4cccs4)n3n2)cc1 | -7% | -13% | . | . | . | .
CCOC(=O)C1=C(C)NC(=O)CC1c1ccccc1 (stereo not drawn) | 20% | -1% | -7% | 9% | 11% | i
Cc1cccc(N(C)C(=S)Oc2ccc3c(c2)C2CCC3C2)c1 (stereo not drawn) | . | . | 8% | . | . | i

Source: PubChem BioAssay
